HPGD inh – HPGD (human) dehydrogenase inhibition | P15428 | purified HPGD, NADH fluorescence kinetic, PGE2 substrate | Potency, µM, for the others: at the top dose activity change, negative = inhibition, actives largely listed as inhibitors | 150,000 compounds, 4.3% hits | AID 894; further: potency means the concentration at half of the fitted maximal effect
Target sequence (P15428 whole entry, looked up): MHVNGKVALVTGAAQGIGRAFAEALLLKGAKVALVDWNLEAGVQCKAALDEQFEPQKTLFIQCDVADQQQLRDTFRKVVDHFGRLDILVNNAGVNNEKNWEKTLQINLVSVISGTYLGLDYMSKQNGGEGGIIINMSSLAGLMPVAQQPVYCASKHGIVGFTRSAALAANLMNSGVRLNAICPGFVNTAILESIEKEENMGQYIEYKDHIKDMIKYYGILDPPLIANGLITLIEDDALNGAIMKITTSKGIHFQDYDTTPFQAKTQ
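20 nM HPGD preincubated 15 min at room temperature with compound in 50 mM Tris-HCl pH 8, 0.01% Tween 20. Started with 1 mM NAD+ and 30 uM prostaglandin E2; NADH fluorescence (360/450 nm) read 5 times over 30-s intervals, last minus first.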
ALDH1A1 inh – inhibitors of human aldehyde dehydrogenase 1A1; Purified ALDH1A1, NADH fluorescence, propionaldehyde substrate; Potency, µM (titrated, usually from 75.3 µM), inactives show top-dose activity, negative = inhibition, hits mostly inhibitors; 220,000 compounds, 7.3% hits; AID 1030;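 further: potency means the concentration at half of the fitted maximal effect; plate controls were no enzyme wells and a reference inhibitor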
PNC assembly inh – perinucleolar compartment assembly inhibition. PC3M PTB-GFP, PNC prevalence imaging, 16 h; stronger effect = lower value. activity change (PNC), negative = inhibition, % at 10 µM. 140,000 compounds, 3.1% hits;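 active means readout at or below -70, meaning at least 70% loss of cells showing the perinucleolar compartment, a nuclear body marking cancer cells; inconclusive means readout between -30 and a set limit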;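 further: plate controls were DMSO wells for no effect and camptothecin positive control wells for full effect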
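Compounds are pinned in duplicate onto adhered PC3M cells stably expressing GFP-tagged PTB and incubated 16 h at 37 C. Cells are then fixed, nuclei stained with Hoechst, and PNC-positive cells counted.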
Active calls of the source: *; ? = inconclusive; . = no result given; [ ] = dose if it differs, or a comment. Shown are actives, neighbours in structure and some others; about 11% of the full set was active somewhere. Unless noted, the call rests on the fitted dose curve; in most records, active means well fitted inhibition curve with a large enough effect (not every such curve was filed as active); inconclusive means small, poorly fitted or top-dose-only effect, or another doubt; inactive means no such curve, though single readings can be large or run the other way. Unless noted, on the % scale 0 is the no-effect control and ±100 the full control effect.

SMILES	HPGD inh	ALDH1A1 inh	PNC assembly inh
O=C1N=c2ccccc2=C1c1sc(=S)n(CC2CCCO2)c1O (stereo not drawn)	-3%	-14%	19
C=CCNC(=O)CC(=O)N/N=C/c1cccc(C)c1	-6%	2%	21
Cc1ccc(N2C(=O)CN(Cc3cccs3)C2=S)cc1C	.	14%	.
CCOC(=O)C1CCN(c2c(NCCCN3CCN(Cc4ccccc4)CC3)c(=O)c2=O)CC1	14µM*	-4%	-11
CCOc1ccc(NC(=O)CN2CCN(CC(=O)Nc3ccc(F)cc3)CC2)cc1	-1%	12µM*	-21
CC(C)COc1cccc(C(=O)NC(=S)Nc2cccc(NC(=O)c3ccccc3Cl)c2)c1	-7%	10µM*	3
CCOC(=O)C1(O)Oc2cc(OC)cc(OC)c2C(=O)C1c1ccccc1 (stereo not drawn)	-18%	?	.
Oc1ccc(/C=N/NC2=NCCCCC2)cc1	?	18µM*	19
Nn1c(SCC(=O)NC2CCCc3ccccc32)nnc1-c1cccs1 (stereo not drawn)	-3%	-9%	?
NC(=O)CSc1nccn1Cc1ccccc1	.	10µM*	.
O=C(C1CCN(Cc2ccc(F)cc2)CC1)N(CCc1ccccc1)Cc1ccccc1	-10%	-16%	73
O=S(=O)(NCCc1ccccc1)c1cccc2cccnc12	.	4%	.
Cc1noc(C)c1C(=O)N1CCC2(CCN(Cc3ccc(C#N)cc3)CC2)CC1	-1%	-4%	.
O=c1c2ccccc2nc(SCc2cccc(F)c2)n1-c1cccc(S(=O)(=O)N2CCCC2)c1	-4%	-1%	-26
C[C@H](O)CON1C(=O)c2ccccc2C1=O	-3%	-5%	.
Cc1ccc(-n2c(Cc3cccn3C)nnc2SCC(=O)NC2CCCCC2)cc1	-4%	-1%	-23
Cc1ccc(Cc2cnc(NC(=O)CN3CCOCC3)s2)cc1Cl	-8%	-1%	29
CC(C)Oc1cccc(C(=O)NC(=S)Nc2cccnc2)c1	-8%	?	-13
COCCn1c(Cc2ccccc2)nnc1SCc1ccc([N+](=O)[O-])cc1	2%	-4%	0
Cn1c(SCC(=O)N/N=C/C=C/c2ccco2)nc2ccccc21	-25%	14µM*	?
CCC1CCC(c2nnc(-c3ccc([N+](=O)[O-])cc3)o2)CC1 (stereo not drawn)	-4%	11µM*	?
CC(=O)Nc1cc(C(F)(F)F)ccc1N1CCOCC1	2%	18%	-18
O=c1[nH]c(CN2CCN(S(=O)(=O)c3ccccc3C(F)(F)F)CC2)nc2sc3c(c12)CCCC3	-21%	-7%	-11
O=C1C2C3C=CC(C4CC34)C2C(=O)N1/N=C/c1ccc(-c2ccc(F)cc2[N+](=O)[O-])o1 (stereo not drawn)	20µM*	?	?
CCOc1ccc(NC(=O)c2ccc(-n3cccn3)nc2)cc1	.	8%	.
SMILES	HPGD inh	ALDH1A1 inh	PNC assembly inh
O=C(CCC(=O)N/N=C/c1ccccc1O)NCc1ccccc1	-27%	-3%	-18
Cc1ccc(NC2=NC(=S)N(CC#N)C23CCCCC3)cc1	-10%	8%	-14
Cc1ccc(-c2nnn(CC(=O)NCCC3=CCCCC3)n2)cc1	-13%	28µM*	-21
O=C1NC(=O)/C(=C\c2ccc(Oc3ccc([N+](=O)[O-])cn3)cc2)S1	13µM*	?	-24
C=CCn1c(-c2c[nH]c3ccccc23)n[nH]c1=S	-16%	?	0
O=C(Cc1ccccc1[N+](=O)[O-])N1CCc2ccccc2C1	.	-8%	.
COc1ccc(C2c3sc(=O)[nH]c3SC3C4CCC(C4)C23)cc1OC (stereo not drawn)	-27%	?	76
COCCNc1cc(-c2ccccc2C(F)(F)F)ncn1	-12%	-4%	.
CC/C(=N\NC(=O)CNC(=O)/C=C/c1ccco1)c1ccccc1	-13%	14µM*	10
O=C(Nc1cnn(Cc2ccc(F)cc2)c1)c1cnccn1	-21%	-5%	-129*
CCOCCCNC(=O)c1ccc(CS(=O)(=O)Cc2ccccc2F)o1	-3%	9%	17
CSc1ccccc1NC(=O)c1ccco1	-11%	-2%	-8
CCc1nnc(NC(=O)C2COc3ccccc3O2)s1 (stereo not drawn)	-7%	3%	-80*
CN(C)S(=O)(=O)N1CCCC(C(=O)c2ccc(-c3ccccc3)c(F)c2)C1 (stereo not drawn)	.	4%	.
Cc1ccc(C)c(CSc2nnc(-c3ccccn3)n2N)c1	16µM*	10µM*	?
CC(C)(C)NC(=O)C(c1ccncc1)N(Cc1cccs1)C(=O)Cn1nnc(-c2cccs2)n1 (stereo not drawn)	-20%	4.5µM*	-5
CC(C)OC(=O)C1C(=O)CC(C)(O)C(C(=O)OC(C)C)C1c1cccc(O)c1 (stereo not drawn)	-7%	-4%	27
CCOC(=O)c1ccc(S(=O)(=O)Nc2nc3cc(S(=O)(=O)NC4=NCCCCC4)ccc3s2)cc1	.	25µM*	.
Cc1nc(NCCCO)c(C#N)c2c1COC(C)(C)C2	.	?	-122*
O=C(CCCCCNS(=O)(=O)c1ccc(Br)cc1)NCCN1CCOCC1	-17%	-6%	-5
Fc1ccc(/C=N/n2c(-c3cccs3)n[nH]c2=S)cc1	4µM*	14µM*	12
Cc1ccc(OCC(=O)N2CCc3ccccc32)cc1	-12%	-8%	11
N[C@@H]1C(O)OC(CO)C(O)C1O (stereo partly drawn)	-3%	14%	.
Cc1cc2nc3[nH]c4c(Cl)cc(Cl)cc4c3nc2cc1C	-7%	-8%[13.5 µM]	.
Cc1nn(C)cc1CNC(=O)c1cnn2c1NC(c1ccc(Br)cc1)CC2C(F)(F)F (stereo not drawn)	-12%	-4%	-5
SMILES	HPGD inh	ALDH1A1 inh	PNC assembly inh
N#CCCCN1C(=O)C(O)(CC(=O)c2ccc3c(c2)OCCO3)c2ccccc21 (stereo not drawn)	-6%	?	-3
CCOc1cc(/C=C2\SC(=O)N=C2N)ccc1O	?	?	76
CCCCNC(=S)Nc1cccc(C(C)=O)c1	32µM*	5%	?
O=C(Nc1cccc(O)c1)c1ccc(Br)cc1	-1%	8%	-128*
c1cncc(CSc2ccc(-c3ccc4c(c3)OCO4)nn2)c1	.	-6%	.
O=C1c2ccccc2N(Cc2ccc(Cl)cc2)C2=NCCN12	-10%	11%	57
CCCC1CC(=O)OC1(C)C(=O)CSc1n[nH]c(-c2ccccc2)n1 (stereo not drawn)	-19%	13µM*	36
CCCC/C=C/C(NC(=O)C(C)(C)C)c1ccccc1 (stereo not drawn)	-1%	4%	.
OCC1(Cc2ccccc2)CCCN(Cc2ccn[nH]2)C1 (stereo not drawn)	.	-7%	.
CCOC(=O)c1cc(-c2c(Cl)cccc2Cl)no1	.	-1%	.
O=c1c(Cl)c(NCc2ccccc2Cl)cnn1C12CC3CC(CC(C3)C1)C2	-20%	?	-13
O=C(OCc1nc2ccc(Cl)cc2n1CCO)c1ccc(O)cc1	-6%	-1%	-1
COc1cc(S(=O)(=O)Nc2ccccc2)ccc1N=Cc1c(C)[nH]n(-c2ccc(C)cc2)c1=O	-19%	-3%	?
Cc1ccccc1-n1c(-c2csc3ccccc23)n[nH]c1=S	16µM*	22µM*	?
CC(C)(C)Nc1oc(-c2ccccc2)nc1-c1ccccc1F	-11%	-5%	.
CCN(CC)Cc1nc2c(c(=O)[nH]1)C1(CCCCC1)Cc1ccccc1-2	-2%	25µM*	?
CC(C)c1nc(SCC(=O)N2CCN(c3ccccc3)CC2)c2c(=O)n(C)c(=O)n(C)c2n1	-7%	-7%	?

Bioassay records: PubChem BioAssay, National Center for Advancing Translational Sciences (NCATS)
